TDP1 cell CPT: DT40-hTDP1 cell growth loss with CPT. chicken DT40 Tdp1-/-;hTDP1 cells + 20 nM CPT, ATP luminescence, 48 h. Potency, µM (series often up to 46.2 µM), inactives show at the top dose activity change, negative = growth inhibition, actives largely listed as inhibitors. 12% of 420,000 active; note: nearly all actives have a fitted effect of over 55% in size
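Chicken DT40 Tdp1-/- cells complemented with human TDP1, 400 cells/well, exposed to compounds plus 20 nM camptothecin for at least 48 h at 37 C; viability read as ATP content by CellTiter-Glo luminescence.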
DT40 TDP1 no CPT: qHTS for Inhibitors of human tyrosyl-DNA phosphodiesterase 1 (TDP1): qHTS in cells in absence of CPT; DT40 Tdp1-/- hTDP1 cells, no CPT, ATP luminescence, 48 h; Potency, µM (series often up to 46.2 µM), without a hit: at the top dose activity change, negative = growth inhibition, actives largely listed as inhibitors; 15% of 420,000 active; AID 686978, 2013; note: nearly all actives have a fitted effect of over 55% in size
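Seeded 400 DT40-hTDP1 cells/well (vehicle DMSO, no 20 nM CPT); pinned compounds; ≥48 hr at 37 °C; CellTiter-Glo luminescence as viability measure.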
RORgamma inh: ROR gamma (mouse) transcription inhibition | Drosophila S2 Gal4-RORgamma UAS-luciferase reporter, 20 h | Potency, µM (highest dose often 53.6 µM), for the others: top-dose activity change, negative = inhibition, usual class: inhibitors | 5.4% of 310,000 active; note: nearly all actives have a fitted effect of over 60% in size
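Schneider cells (Drosophila), stable Gal4 DBD–ROR gamma + UAS-luc; 1 hr cmpd preincubation; Cu2+ induction 700 uM final; 20 hr ambient; luminescence.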
TDP1 block: blocks human tyrosyl-DNA phosphodiesterase 1; Q9NUW8; 0.28% of 350,000 active; AID 485290; recombinant TDP1, AlphaScreen DNA substrate cleavage; Potency, µM (top dose mostly 130 µM), for the others: top-dose activity change, negative = inhibition, usual class: inhibitors; note: nearly all actives have a fitted effect of over 40% in size
Target sequence (Q9NUW8 whole entry, looked up): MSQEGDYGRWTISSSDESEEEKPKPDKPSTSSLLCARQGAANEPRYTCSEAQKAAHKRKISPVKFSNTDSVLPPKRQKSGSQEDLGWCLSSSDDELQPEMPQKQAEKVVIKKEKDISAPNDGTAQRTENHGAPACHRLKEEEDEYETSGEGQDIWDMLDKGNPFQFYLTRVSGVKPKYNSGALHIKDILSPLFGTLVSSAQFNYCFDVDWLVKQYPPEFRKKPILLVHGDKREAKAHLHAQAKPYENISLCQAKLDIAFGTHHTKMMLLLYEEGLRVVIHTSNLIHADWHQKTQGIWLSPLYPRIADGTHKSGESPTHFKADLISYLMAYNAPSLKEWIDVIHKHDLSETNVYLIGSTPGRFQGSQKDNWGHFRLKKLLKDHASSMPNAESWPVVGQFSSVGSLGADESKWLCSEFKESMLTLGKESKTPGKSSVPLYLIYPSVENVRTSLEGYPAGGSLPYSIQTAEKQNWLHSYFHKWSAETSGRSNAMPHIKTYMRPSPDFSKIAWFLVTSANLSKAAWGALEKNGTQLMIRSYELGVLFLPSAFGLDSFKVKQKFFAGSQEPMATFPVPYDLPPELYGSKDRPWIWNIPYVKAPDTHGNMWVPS
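Compounds were preincubated with Tdp1 (1 nM final) for 15 min at room temperature before substrate (15 nM final) started a 5 min reaction; beads (10 ug/ml final) were then added for 10 min before AlphaScreen detection.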
VP16 counter: counter-screen for ROR gamma inhibitors: Gal4-VP16 reporter | Drosophila S2 Gal4-VP16 UAS-luciferase, luminescence, 20 h | Potency, µM (series often up to 53.6 µM), for the others: at the highest dose activity, negative = inhibition, hits mostly inhibitors | 3.5% of 310,000 active | AID 2546;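 note: Gal4-VP16 expression switched on by copper sulfate through the metallothionein promoter; nearly all actives have a fitted effect of over 50% in size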
Numbers without * were called inactive; ? = inconclusive; · = no result given; [ ] = another dose, or the depositor's remark. An excerpt weighted towards active compounds, which were near 19% of everything screened. Calls come from the whole dose curve; as a rule, active = well fitted curve in the direction sought with a large enough effect; inconclusive = small, poorly fitted or top-dose-only effect, or another doubt; inactive = no such curve, though single readings can be large; an effect the other way counts as inactive or inconclusive. % is set by controls: 0 for no effect and ±100 for the full control effect; potency is the fitted concentration of half-maximal effect.

SMILES | TDP1 cell CPT | DT40 TDP1 no CPT | RORgamma inh | TDP1 block | VP16 counter
O=C(Sc1ccccc1)c1cccc(Cn2cc(C(F)(F)F)ccc2=O)c1 | 18µM* | 16µM* | -17% | -3% | 12%
COc1cc(OC)c(NC2=C(c3ccc(C(F)(F)F)cc3)C(=O)c3ccccc32)cc1Cl | ? | 23µM* | · | 2%[12.3 µM] | ·
CCOc1ccc(C(=O)NCc2ccco2)cc1OC | -9% | -3% | ? | · | -25%
O=C(NC(c1ccccc1)C(Cl)Cl)c1ccccc1 (stereo not given) | -11% | -8% | 34% | 2% | 16%
COc1ccc(NC(=O)c2nc(S(=O)(=O)Cc3ccc(C)cc3)ncc2Cl)cc1 | 16µM* | 2.1µM* | · | -5% | ·
CCOC(=O)c1csc(NC(=O)CCSc2ccccc2)n1 | ? | -27% | 28% | 2% | -5%
CCOc1ccc(CCN2C(=S)N([C@@H](Cc3ccccc3)CN3CCC[C@@H]3CN3C(=S)NC[C@@H]3CC(C)C)C[C@@H]2Cc2ccccc2)cc1 | ? | 15µM* | · | · | ·
Cc1ccnc(NC(c2ccccc2O)c2oc(CO)cc(=O)c2O)c1 (stereo not given) | -17% | -12% | -20% | -1% | -9%
COc1ccc(N2CCN(S(=O)(=O)c3ccc4c(c3)C(C(C)C)C(=O)N4)CC2)cc1 (stereo not given) | 18µM* | 8.2µM* | · | 6% | ·
CSCC[C@H](NC(=O)[C@H](CC(C)C)N(C)C(=O)[C@@H]1CCCN1C(=O)[C@H](Cc1ccccc1)NC(=O)[C@H](Cc1ccccc1)NC(=O)CCC(C)N)C(=O)O (stereo not given in full) | · | · | -3% | 10% | -8%
Cc1cccc(Nc2nnc(SCC(=O)Nc3ccccc3[N+](=O)[O-])s2)c1 | ? | 16µM* | -14% | 7% | 3%
COC(=O)/C(=C\Nc1cccc(Cl)c1C)c1ncc(C(F)(F)F)cc1Cl | 2% | ? | -18% | 4% | 4%
Cc1cc(C)n(-c2ccn(Cc3ccc(Cl)cc3Cl)c(=O)n2)n1 | 21µM* | 16µM* | -6% | -1% | 0%
O=C(NC(=O)N1CCN(c2ccc([N+](=O)[O-])cn2)CC1)c1c(Cl)cccc1Cl | 9.2µM* | ? | 18% | · | -7%
CN(C)C(=S)NCc1ccccc1 | 23µM* | 10µM* | -20% | 4% | 1%
COC(=O)CCNS(=O)(=O)c1ccc2nsnc2c1 | 3% | 3% | · | · | ·
C=C(C)CC1N(c2cccc(OC)c2)C(=O)C2C(C(=O)O)C3C=CC21O3 (stereo not given) | 5% | 3% | -10% | 3% | -3%
CCOC(=O)NC(CC(=O)O)c1ccc(OC)c(OC)c1 (stereo not given) | -3% | 9% | 0% | 1% | 2%
CC(=O)N/N=C/c1cc([N+](=O)[O-])ccc1OCCOc1ccccc1 | ? | 16µM* | 4% | 9% | -5%
COc1cccc(NC(=S)NCc2ccc3c(c2)cc(C)n3C)c1 | -20% | 16µM* | 4.5µM* | 7% | ?
Cc1cc(C)c(-c2cc(C)nc3ncnn23)c(C)c1 | 2% | 13% | 4% | 0% | -3%
CCCCNC(=S)Nc1ccc2[nH]c(=O)[nH]c2c1 | -1% | 6% | -3% | 0% | -1%
COc1ccc(CN2CCNC(=O)C2CC(=O)NCC2CCOCC2)c(C)c1C (stereo not given) | 7% | 2% | -8% | 2% | 2%
CCOC(=O)[C@]12Cc3c(cc(OC)c(OC)c3OC)[C@H]1N(C1CCCCC1)C(=O)c1cc(OC)ccc12 | 9.2µM* | 9.2µM* | · | · | ·
COc1ccc(N(C(=O)CSCC(=O)Nc2cc(C)on2)C(C(=O)NC2CCCCC2)c2ccc(O)c(O)c2)cc1 (stereo not given) | -24% | ? | -36% | -6% | 3%
SMILES | TDP1 cell CPT | DT40 TDP1 no CPT | RORgamma inh | TDP1 block | VP16 counter
COc1ccc2c(c1)c(CCNNC(=O)C(C)(C)C)c(C)n2C(=O)c1ccc(Cl)cc1 | 23µM* | 16µM* | · | · | ·
CCOC(=O)C(=O)C1=C(N2CCOCC2)/C(=C\c2cccc([N+](=O)[O-])c2)CC1 | -4% | -14% | 18% | 0% | ?
CSc1ccc(CN2CCC(N3CCC(C(=O)NC4CC4)CC3)CC2)cc1 | 21µM* | 8.2µM* | · | · | ·
Cc1ccc2nc(N(CCCN(C)C)C(=O)COc3ccc(Cl)cc3)sc2c1 | ? | 21µM* | 7% | 9% | -10%
COc1cccc(CNC(=O)CCn2c(=O)c3cccn3c3cccnc32)c1OC | -13% | -24% | · | 3% | ·
Cc1cccc(C)c1NC(=O)C(c1ccc(C#N)cc1)n1c(=O)c(-c2cc3ccccc3[nH]2)nc2ccccc21 (stereo not given) | 12µM* | 9.2µM* | · | · | ·
O=C(c1ccc(CNS(=O)(=O)c2ccccc2)cc1)N1CCN(Cc2ccccc2)CC1 | ? | ? | 57% | 0% | -2%
COc1ccc(/C=C2\CCc3ccccc3C2=O)cc1O | 0.52µM* | 0.82µM* | ? | 6% | ?
CCc1nn(CCCC(=O)N2CCN(c3cc(Cl)ccc3C)CC2)c(=O)c2cc3occc3n12 | ? | 23µM* | · | -3% | ·
O=[N+]([O-])c1ccc(-c2nnc3n2CCCCC3)cc1 | -30% | 9% | 2% | · | 1%
O=C(Nc1nccs1)C1CC(=O)N(CCc2ccccc2)C1 (stereo not given) | 0% | -2% | · | -4% | ·
COCCCn1cnc2c(c1=O)c1nc3ccccc3nc1n2-c1ccc(C)cc1 | ? | ? | 2% | -5% | 4%
Cc1ccc(CNC(=O)c2cc(S(=O)(=O)N3CCCCC3)ccc2N2CCOCC2)cc1 | ? | 18µM* | · | 1% | ·
Cc1ccccc1CNC(=O)C1CCCN(c2nnc(C)c3c(C)n(-c4ccccc4)nc23)C1 (stereo not given) | 23µM* | 18µM* | -17% | 79µM* | ?
CCOC(=O)c1[nH]c2ccc(OCC)cc2c1NC(=O)CN1CCN(c2ccccc2)CC1 | 21µM* | ? | ? | 4% | -1%
CC1CCCC(C)N1C(=O)CSc1ncccn1 (stereo not given) | 5% | 9% | -22% | -1% | 2%
CC(C)(C)c1cnnn1-c1ccc(NC(=O)c2ccc(Br)o2)cc1 | -27% | -27% | 37% | 6% | -7%
O=C(Nc1cc(Cl)ccc1N1CCOCC1)c1ccncc1 | -15% | -16% | · | 0% | ·
NS(=O)(=O)c1cccc(NC(=O)COc2ccc([N+](=O)[O-])cc2)c1 | ? | -26% | 34% | 3% | -4%
O=C(Nc1nnc(CCS(=O)(=O)c2ccc3ccccc3c2)s1)c1ccc([N+](=O)[O-])cc1 | -21% | ? | 10% | -2% | 4%
CCCCCc1ccc(-c2cn(CC3CCCCC3)nn2)cc1 | ? | 8.9µM* | -18% | · | 12%
COc1cc(C)c(NC(=O)COc2cccc3c2OC(C)(C)C3)cc1OC | 16µM* | 12µM* | · | 0% | ·
N=C1C(c2nc3ccccc3c(=O)[nH]2)=C(O)CN1CCc1ccccc1 | 2.6µM* | 6.5µM* | -17% | 71µM* | -11%
CCC(C)[C@@H](NC(=O)OC(C)(C)C)c1nnc(S(=O)(=O)Cc2cccc(C)c2)o1 (stereo not given in full) | 2.1µM* | 4.6µM* | 3.2µM* | 4% | 5µM*

Screening results deposited in PubChem by National Center for Advancing Translational Sciences (NCATS).
